According to PubChem BioAssay (NCI):
Compounds without any hit were thinned out: in the full panel of roughly 79,000, 15% have a hit. The source made the active and inactive calls. Cut-off read from the data, not from the text of the source: active = growth inhibition above about 70%; inactive = the rest. Where a SMILES comes first, the peptide text is derived from it.

Experiments:
[1] = NCI Yeast Anticancer Drug Screen. Data for the rad50 strain (AID 155);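 note: 0% = growth of vehicle-only cultures of the same strain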; conditions: S. cerevisiae rad50 strain growth inhibition; at 50.0 µM; stronger effect = higher value
Procedure, shortened: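 Vehicle-treated cultures provide the reference for the growth inhibition reported for compound-exposed, repair-deficient yeast.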

[2] = NCI Yeast Anticancer Drug Screen. Data for the mec2-1 strain (AID 157); conditions: S. cerevisiae mec2-1 strain, at 50.0 µM, stronger effect = higher value
Procedure, shortened: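 Test agents were screened against the mec2-1 yeast strain, with defined DNA repair or cell cycle alteration. Growth was scored as inhibition against vehicle-only controls.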

[3] = NCI Yeast Anticancer Drug Screen. Data for the sgs1 mgt1 strain (AID 161);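 note: 0% = growth of cultures given vehicle only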; conditions: S. cerevisiae sgs1 mgt1 strain, at 50.0 µM, stronger effect = higher value
Procedure, shortened: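 Test agents were incubated with a DNA-repair-mutant yeast strain. Growth was then read and compared against vehicle-treated controls.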

[4] = NCI Yeast Anticancer Drug Screen. Data for the cln2 rad14 strain (AID 165);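 note: 0% = growth equal to vehicle treated cultures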; conditions: S. cerevisiae cln2 rad14 strain, at 50.0 µM, stronger effect = higher value
Procedure, shortened: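 Growth of compound-exposed yeast (cln2 rad14 genotype) measured and expressed as inhibition relative to vehicle.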

[5] = NCI Yeast Anticancer Drug Screen. Data for the bub3 strain (AID 167); conditions: S. cerevisiae bub3 mutant strain, at 50.0 µM, stronger effect = higher value
Procedure, shortened: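 Mutant yeast screening strain plus compound; vehicle-treated cultures serve as the 0% inhibition reference.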

[6] = NCI Yeast Anticancer Drug Screen. Data for the mlh1 rad18 strain (AID 175); conditions: S. cerevisiae mlh1 rad18 strain growth inhibition; at 50.0 µM; stronger effect = higher value
Procedure, shortened: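 In this whole-cell yeast screen, a strain with altered DNA damage repair is challenged with compound, and its growth is measured against matched vehicle-treated controls.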

Measured: growth inhibition

COc1ccc2[nH]c3c4c(c5cc(C(C)(C)C)ccc5c3c2c1)C(=O)N(c1ccccc1)C4=O
inactive: [1] -12.8% | [2] -13.3% | [3] 3.1% | [4] 16.7% | [5] -14.2% | [6] -8.7%

N#Cc1c(-c2ccco2)cc(-c2ccc(N)cc2)[nH]c1=O
inactive: [1] -0.6% | [2] 4.7% | [3] 17.7% | [4] 15.8% | [5] -8.9% | [6] 6.9%

CCCCCCCCCCCCOC(=S)CCl
inactive: [1] -10.9% | [2] -10.7% | [3] 10.8% | [4] -18.9% | [5] 4.55% | [6] 14.7%

C[N+](C)(CCNc1ccc(NCC[N+](C)(C)Cc2ccc([N+](=O)[O-])cc2)c2c1C(=O)c1c(O)ccc(O)c1C2=O)Cc1ccc([N+](=O)[O-])cc1
active: [1] 72.2% | [2] 84.6% | [3] 77.9% | [4] 78.1% | [5] 76.7% | [6] 76.8%

CC(=O)Nc1ccc(/C=N/NC(=O)COCC(=O)N/N=C/c2ccc(NC(C)=O)cc2)cc1
inactive: [1] 7.8% | [2] 11.1% | [3] 0.15% | [5] -3.2% | [6] -9.65%
active: [4] 86.3%

CC1(C)C(C#N)C1C1=C(N2CCOCC2)[C@]2(C)C(OC(=O)c3ccccc3)CC[C@@H]2C1 (stereo partly specified)
inactive: [1] -8.6% | [2] -17.2% | [3] -8.7% | [4] 7.7% | [5] 12.4% | [6] 4.15%

Cc1ccc(NC(=O)COc2ccccc2)c(C)c1
inactive: [1] 4.35% | [2] 19.9% | [3] 15.9% | [4] -4.25% | [5] 28.3% | [6] 28.4%

CCOC(=O)CCCCCCCCCCCCCCCCC(=O)OCC
inactive: [1] 30.9% | [2] -31.9% | [3] -14.2% | [4] 19.5% | [5] 7.75% | [6] 8.9%

CCOC(=O)c1cnc(NCCCNc2ncc(C(=O)OCC)c(=O)[nH]2)[nH]c1=O
inactive: [1] -2.65% | [2] 4% | [3] -2.6% | [4] -44.9% | [5] 3.8% | [6] 10.3%

COC(=O)C1(CC(=O)C2CC2)NC(=S)NC(=O)C1C#N (stereo unspecified)
inactive: [1] 13.2% | [2] -10.2% | [3] -12.3% | [4] -8.6% | [5] -21.4% | [6] 5.2%

O=Cc1ccc2ccocc1-2
inactive: [1] 9.15% | [2] 14.8% | [3] -27.6% | [4] -11.8% | [5] -20.7% | [6] -41.2%

CN(C)Cc1c(C(O)(c2ccccc2)c2ccccc2)cc2ccccc2c1Cl
inactive: [1] -12.8% | [2] -15.3% | [3] -25.6% | [4] -3% | [5] 1.05% | [6] -10.4%

O=[N+]([O-])c1ccc(NCn2c(=S)sc3ccccc32)cc1
inactive: [1] 13.7% | [2] -27% | [3] 11.4% | [4] 2.15% | [5] 2.8% | [6] 3.6%

O=C1C(SCCO)=C(SCCO)C(=O)c2[nH]cnc21
inactive: [1] 13.8% | [2] -10.4% | [3] 6.5% | [4] -0.85% | [5] 6.8% | [6] 4.15%

C=COC(=O)C=C
inactive: [1] -3.1% | [2] 9.15% | [3] -3.2% | [4] -0.2% | [5] 13.9% | [6] -9.15%

O=C(O)CCCC1(CCCC(=O)O)OCCO1
inactive: [1] 9.6% | [2] -4.45% | [3] -22.9% | [4] -60.5% | [5] -13.8% | [6] -2.8%

COC(CCC#N)c1ccc(Cl)cc1 (stereo unspecified)
inactive: [1] -31.9% | [2] -20.6% | [3] -26.6% | [4] 1.7% | [5] -31.9% | [6] -26.6%

CCOC(=O)c1c(C)c2c(n1C)CCC(CCC(C)=O)C2=O (stereo unspecified)
inactive: [1] 5.6% | [2] 5.5% | [3] -0.4% | [4] 14.3% | [5] 6.7% | [6] 3.15%

CCCCCP(=O)(CCCCC)C1CCCC1
inactive: [1] -0.6% | [2] 11.2% | [3] -2.3% | [4] 1.75% | [5] 49.1% | [6] -0.65%

COc1cc2[nH]c3c(c2cc1OC)CCN[C@]31CC[C@]2(CC3c4c(cc(OC)c(O)c42)CCN3C)C[C@H]1OC (stereo partly specified)
inactive: [1] 10.8% | [2] -6% | [3] -16.4% | [4] -2.9% | [5] 7.95% | [6] 7.35%

O=S1(=O)Cc2ccccc2O1
inactive: [1] 4.25% | [2] 5.2% | [3] 28.6% | [4] -3.2% | [5] -19% | [6] 33%

CSCCC(N)C(=O)NC(CCSC)C(=O)O (stereo not drawn) (H-Met-Met-OH; configuration not given here)
inactive: [1] -12% | [2] -21.4% | [3] 2.4% | [4] -25.1% | [5] -8.95% | [6] -5.7%

Clc1ccccc1C=NCCN=Cc1ccccc1Cl
inactive: [1] -1.75% | [2] -14.8% | [3] -3.5% | [4] 0.5% | [5] 3.4% | [6] 1.15%

CC(O)C(=O)N(CCO)CCO (stereo unspecified)
inactive: [1] -5.4% | [2] -21.9% | [3] -13.4% | [4] -35.8% | [5] 3.5% | [6] 10.3%

CCOC(=O)C(C(=O)OCC)(C(=O)C(F)(F)C(F)(F)C(F)(F)C(F)(F)C(=O)C(C(=O)OCC)(C(=O)OCC)c1ccccc1)c1ccccc1
inactive: [1] 3.75% | [2] 0% | [3] -3.7% | [4] -10.6% | [5] 7.75% | [6] 11.1%

CCCCCCCC/C=C\CCCCCCCC(=O)NCCN(CCN)C(=O)CCCCCCC/C=C\CCCCCCCC
inactive: [1] -20.9% | [2] -18.4% | [3] -16.8% | [4] -20.6% | [5] -41.9% | [6] -23.8%

O=C1C2CC3C(C2)C13
inactive: [1] -1.55% | [2] -6.9% | [3] -8.05% | [4] -5.9% | [5] -10.2% | [6] 11.5%

COC(=O)CCCCl
inactive: [1] -51% | [2] -56.4% | [3] -38% | [4] 8.25% | [5] -21% | [6] -15.6%

OCC(O)C(O)C(O)C(O)C(O)[C@@H](O)c1nc2ccccc2[nH]1 (stereo partly specified)
inactive: [1] -9.2% | [2] -5.4% | [3] -12.3% | [4] -16.9% | [5] 50.1% | [6] 6.6%

COc1c(NC(=O)c2c(Br)c(Br)c(Br)c(Br)c2C(=O)O)cccc1[N+](=O)[O-]
inactive: [1] 1.5% | [2] 6.65% | [3] 7.65% | [4] -4.2% | [5] -1.2% | [6] 17.1%

O=CNc1ncccn1
inactive: [1] -6.95% | [2] 1.3% | [3] 7.25% | [4] -2.05% | [5] -2.2% | [6] -7.75%

O=C(O)CCC(=O)C(Cc1ccccc1)NC(=O)c1ccccc1 (stereo unspecified)
inactive: [1] -14.4% | [2] -16.6% | [3] -10.1% | [4] -4.05% | [5] 6.1% | [6] -10.4%

CCc1ccc(/C(C#N)=C/c2ccc(N(C)CCC#N)cc2)cc1
inactive: [1] 10.8% | [2] 2.8% | [3] 18.8% | [4] 5% | [5] 16.9% | [6] -23.9%

O=Cc1ccc(OCc2cccc([N+](=O)[O-])c2)cc1
inactive: [1] 6.6% | [2] 27.1% | [3] 26.4% | [4] -2.6% | [5] 31.4% | [6] 47%

O=[N+]([O-])c1ccc(S(=O)(=O)SC(F)(F)F)cc1
inactive: [1] 14.7% | [2] 3.85% | [3] -1% | [4] -47.1% | [5] -3.25% | [6] 11.3%

Cn1c(=O)c2c(-c3ccccc3)cc(-c3ccccc3)nc2n(C)c1=O
inactive: [1] -18.8% | [2] -16.1% | [3] 1.95% | [4] -30.7% | [5] -10.7% | [6] -21.4%

Cc1ccc(OC(=O)c2cccs2)cc1
inactive: [1] 29.6% | [2] 4.95% | [3] -11.9% | [4] -48.1% | [5] 22% | [6] 22.1%

COc1cc(/C=C2\C(=O)N(C(=O)c3ccc(NC(C)=O)cc3)N=C2C)ccc1O
inactive: [1] -44.7% | [2] -41.1% | [3] -68.8% | [4] -40.4% | [5] -51% | [6] -64%

CC12CC(O)C(C=C1c1ccccc1)C2(C)C (stereo unspecified)
inactive: [1] -7.55% | [2] -0.95% | [3] 0.85% | [4] -14% | [5] -13.1% | [6] 1.45%

CCCCOC(=O)c1ccc(O)cc1.[Zn+2]
inactive: [1] -31.1% | [2] -11.6% | [3] -16.6% | [4] -41.9% | [5] -22.4% | [6] -35.4%

c1ccc(CCN(CCc2ccccn2)CCc2ccccn2)nc1
inactive: [1] -5.85% | [2] -13.6% | [3] 0.35% | [4] 0.3% | [5] 3% | [6] 18%
